Laboratory results published in PubChem BioAssay AID1159580 (chemical genetic matrix, 2015).
Screen size: about 5,500 compounds; about 2,000 (36%) were called active. Not shown: some 18% with an inconclusive outcome. Rule as the data show it: active = normalized growth mostly below about 0.91 (no sharp cut-off); inconclusive = no clear call, values can overlap the other calls; inactive = mostly above about 0.92. The list shows a part of the results.

Experiment: chemical genetic growth profiling, strain panel (AID 1159580);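 also: tested at 20 µM; growth read once vehicle control cultures reached saturation at 30 °C; 1 = growth at the plate median or of vehicle wells; lower values mean less growth of the strain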
Conditions: S. cerevisiae deletion strains, growth OD

Measured: normalized growth

COP(=O)(OC)C(O)C(Cl)(Cl)Cl (stereo not drawn)
inactive: locus YHR030C, strain SLT2, stronger effect = lower value 0.998 | locus YHR079C, strain IRE1, stronger effect = lower value 1.03 | locus YJL095W, strain BCK1, stronger effect = lower value 1.01 | locus YJR066W, strain TOR1, stronger effect = lower value 0.938 | locus YLR113W, strain HOG1, stronger effect = lower value 1 | locus YNL183C, strain NPR1, stronger effect = lower value 0.962 | locus YOR231W, strain MKK1, stronger effect = lower value 1.03 | locus YPL256C, strain CLN2, stronger effect = lower value 0.988
